# Laboratory results: publication PMC12864922, “TDP-43 directly inhibits mRNA accumulation in neurites through modulation of mRNA stability”
# Over roughly 9,900 sequences, “r (bound/input frequency ratio)” has its median near 0.7; the highest 2% begin near 6.5. Only a selection was taken, and the highest values are over-represented in it overall.
# B1: ENSMUSG00000090935.723|Synj2bp (ssRNA)
# RNA: GGGAGUUCUACAGUCCGACGAUCGCUUCGAUAUCCGCAUGCUAAACAUUGUUUUAUUCCUAGGUGCUCAGGACAGACUGAUCAACCUCCAGUAACAUAUGUGGUUAGUAAGUGCUUCAGCUUGUGUAGCCAUUAAUAACCAAGUCAUAGGAUUGUGAAUCUAAAAUACUCCUGGGUAAAAUUUGUAUUAGAAUGGAAAAAAAAAUGAGGGUCAGAAAGGUGAGCUAACUUCAAGUUAGAUACUCCCCUCUAUUUUGGUCUCAAAUUUGUUUUAGUGUGUCCACAACAUGAAAACAUACAAAAACUCUUGCGGUCGCACUAGUGUGGAAUUCUCGGGUGUCAAGG
# B2: ENSMUSG00000058297.523|Spock2 (ssRNA)
# RNA: GGGAGUUCUACAGUCCGACGAUCGCUUCGAUAUCCGCAUGCUAUGGGUGGGCACAGGUCUGCCUUGCUCCAGCCCCCUCCCUUGGUUUCUGUUGGUACCCAUUUGGCUUUUAUCUGCUUUCUGCUUCACCACUAAGUGCGUAGGUGGGGUCUUUUGAUAUCGGCUCCCCAAAGCCCAAGCCCACAGCCCUAGGAGAGAACCAGGGGCCCAUCUUUGACACCUGGGCCAUCACGAGCCCUCCCGCCUGCAGUUGUCCUAGGGAAAGACCUGGGGGUGCAAAAGGAGAUUCAAGACAUCCGUACCCUCUUGCGGUCGCACUAGUGUGGAAUUCUCGGGUGUCAAGG
# B3: ENSMUSG00000004113.207|Cacna1b|52:56;242:246 (ssRNA)
# RNA: GGGAGUUCUACAGUCCGACGAUCGCUUCGAUAUCCGCAUGCUAAGGAAGCAUCGGGUGGAUUGGGUGGGAGCUGCUCAGAGCAGCACGGGGGCUACACACUUAGGGACAUUGACAGUGUCCAUCAGCAUGUCAGAGAAGCAGCUGUAGUGCCCGUGUUUCUCCCUGAGUCAUGGGUUCUGAAGAAGCCAGAGCGGCACAAUGCGUGCUUGCAUGAGGCACUUUCAGCCUUUUUAAAUCUGACUCUCAGGGAUGGGAUGCCUGCCAAGUAGGGUGUAAUCUCUGUACACAUUUUAAAACAACAACUCUUGCGGUCGCACUAGUGUGGAAUUCUCGGGUGUCAAGG
# B4: ENSMUSG00000032194.344|Kank2 (ssRNA)
# RNA: GGGAGUUCUACAGUCCGACGAUCGCUUCGAUAUCCGCAUGCUAAACACCCACCAGUCUCUCCUCUCCUUCCCGCUAUACUCCAGUUUUCUUUCUACUCUGUGACCACGGUACAUCCAUGAAGACAGUGUUACACGUAAAUGAAGUAUUCUUUUCUUGUAAUCAUAUUUUAGAAAGUAAAAGGACUUAAUAAAGCUACAAAUAAAAACAUUGCCUCGUGUCUGUUUGUUCUCCUUCUUUUUAGGCUAGCCUUGAACUCCUGAUCCUCCUGCCUUCCAUCUCCCAAGUGCUGGGAUGACAGGCACCUCUUGCGGUCGCACUAGUGUGGAAUUCUCGGGUGUCAAGG
# B5: ENSMUSG00000004113.341|Cacna1b|1:8;11:16 (ssRNA)
# RNA: GGGAGUUCUACAGUCCGACGAUCGCUUCGAUAUCCGCAUGCUACACACACAAGCACACAUCAGCAAGUGGCUAUUGUCAACCAUAGGGCUAUGCAACAAAAGACACAUUACUAGAAACAAAACACAAGACCACCACUUGGUCUAGGGUUUCAGCAUGAUUGUGACCAAACCUUUUAUAGAAUUUCCUUAUACAAAGGCACAAUACCCUGAAACUUUAACAGAGUAUUUUAUUCCAGUAGGGUAAAAUUAAACGGGACUCUUGGACUGCGCAUGUGACUGCACCCACGUUGCAACAGAGAAGGACUCUUGCGGUCGCACUAGUGUGGAAUUCUCGGGUGUCAAGG
# B6: ENSMUSG00000061578.75|Ksr2 (ssRNA)
# RNA: GGGAGUUCUACAGUCCGACGAUCGCUUCGAUAUCCGCAUGCUAAUGGAACCAGAAACAAUACACCUGCUCCGUUGUCAAGGCUUCUAGGCCAAGGUCAGGGUAGGGAGGUGGGGUGGGUUAAACUUGCAAACAUCUGAUUUUAGAGGUCCCAUUCCAAGAUGGAAGUCACCGGUUGCCGCUGAGCACACAAUUCUGAAGGACAGUAGGCAGUCCUGCAGGUCUUUUUUAGCACAGGGCCUCUCUGGGGACCAGUCCCUGGCCUUCACCCUUCUCCCAUUUUGUAAGAACACUGUUCUAACUCACUCUUGCGGUCGCACUAGUGUGGAAUUCUCGGGUGUCAAGG
# B7: ENSMUSG00000034801.114|Sos2 (ssRNA)
# RNA: GGGAGUUCUACAGUCCGACGAUCGCUUCGAUAUCCGCAUGCUACCCCAGGUGAUCAGCAGCAUUGCUUCCUCGGCUCCCCAGUGCUGCCCUAGGCCAGUAUAAAGACUCUGUAUUGCACUGUAGACUCUGCUAGCAGACGGCACUGAGAGGAGCCAGCGCUCGAGGGCGUUCUCACGCCUGACUGAUAGAUACCUUUUUAGGGUGAUGAACUUACACAGAUGCAGAAGAUAUGGGGUGGUGGUCCUGGGUUUUAACCCUCUGACCGUCUUCUAGCUUCUAAUUUUGUUUGGUUUUUACAUCUACUCUUGCGGUCGCACUAGUGUGGAAUUCUCGGGUGUCAAGG
# B8: ENSMUSG00000061578.1547|Ksr2|98:102 (ssRNA)
# RNA: GGGAGUUCUACAGUCCGACGAUCGCUUCGAUAUCCGCAUGCUAUUUAUAAAGUUUUCUACACUUCUCAAAAAAAAAAAUAUUUCUAACCUUGGCUGUUGGACAGUCUGUGAGCCUGUGAGCCGGCAAGCCUGUUGUUUCUACACAUUAGUGCAAUGUUAGUGAGAAUCCAGUGUCUGAGUUAUUAAUGCCAAUAAAGAAUUUGAGAAUUACUGCAUCCGCUGCUGUCACUCCAGGUCAGAACUCUGCUGUUGUCUGUUGGAUGGAAGGAAGCUCCAGAGUGAGGAACAAUGGUUGCUAACUGCCUCUUGCGGUCGCACUAGUGUGGAAUUCUCGGGUGUCAAGG
# B9: ENSMUSG00000022095.37|Fam160b2|125:129 (ssRNA)
# RNA: GGGAGUUCUACAGUCCGACGAUCGCUUCGAUAUCCGCAUGCUAACCUCACCUGUUGACCCCACGAGCUGAGGUUUCAAGGAGGUGCUGGCUCCUAAGGCAGUGGUAUUCUUGGAGCCUUUUAGAGGAGCUAGAGGAUGGCCAGUGAGCGCCUAGAUGCUGCCCUGCAACACAUGCGUGACUAUCUCUGCUAUAUUGUGACCAGGGCCACAACAUGAGACAACUCCAGGGGCCAGGGAGAUGAACUGCUGUCUUUGAGGCUGGCUAAAAAAACAAUCCAGUCCAGAGAGAUGGGGAGGGGGGGACUCUUGCGGUCGCACUAGUGUGGAAUUCUCGGGUGUCAAGG
# Biological target: TDP-43 (Homo sapiens, UniProt Q13148 1-414)
# Sequence (Q13148 whole entry): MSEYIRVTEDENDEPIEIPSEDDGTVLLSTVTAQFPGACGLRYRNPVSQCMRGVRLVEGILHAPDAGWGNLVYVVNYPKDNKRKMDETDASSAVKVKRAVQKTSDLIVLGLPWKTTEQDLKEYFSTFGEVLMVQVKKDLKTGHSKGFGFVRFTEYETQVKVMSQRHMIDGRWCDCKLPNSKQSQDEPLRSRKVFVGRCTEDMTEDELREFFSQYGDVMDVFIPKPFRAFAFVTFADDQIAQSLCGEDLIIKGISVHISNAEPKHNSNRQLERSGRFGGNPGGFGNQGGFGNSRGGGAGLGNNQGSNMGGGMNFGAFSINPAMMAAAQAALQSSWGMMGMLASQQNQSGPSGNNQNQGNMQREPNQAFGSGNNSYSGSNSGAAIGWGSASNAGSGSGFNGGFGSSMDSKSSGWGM
# Test: RNA Bind-n-Seq with designed 260-mer pool; 25 mM Tris-HCl, 150 mM KCl, 3 mM MgCl2, BSA (printed 500 mg/mL), 20 units/mL SUPERase IN; pH not stated; 500 nM RNA pool, 1 h, 4 C; TDP-43 5, 50, 500 nM; high values mean tight binding
# Conditions: protein: recombinant; tags: SBP (GST cleaved off with PreScission; pGEX-GST-SBP)
# How it was run: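 The incubation lasted 1 h at 4 °C and used 500 nM of an in vitro-transcribed 260-nt 3′ UTR oligo pool with recombinant SBP-tagged TDP-43 at 5, 50 or 500 nM immobilized on streptavidin beads. It took place in 25 mM Tris-HCl, 150 mM KCl, 3 mM MgCl2, BSA and SUPERase IN. Bound RNA was washed, eluted with biotin, converted to cDNA, PCR-amplified and sequenced to give R, each oligo's normalized abundance in the bound sample divided by that in input. Two independent protein batches provided the duplicates.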
row,Binder,binding signal
1,B1,0.199 R (bound/input frequency ratio)
2,B2,0.928 R (bound/input frequency ratio)
3,B3,0.888 R (bound/input frequency ratio)
4,B4,0.585 R (bound/input frequency ratio)
5,B5,0.234 R (bound/input frequency ratio)
6,B6,0.151 R (bound/input frequency ratio)
7,B7,0.44 R (bound/input frequency ratio)
8,B8,0.38 R (bound/input frequency ratio)
9,B9,1.26 R (bound/input frequency ratio)
